Screening data (PubChem)
ClpP mod: qHTS Assay for Activators of ClpP. ATP-dependent Clp protease proteolytic subunit (Bacillus subtilis (strain 168)), P80244. purified B. subtilis ClpP, FRET peptide cleavage, 20 min. Potency, µM (titrated, usually from 57.5 µM), for the others: at the top dose activity change, negative = active. hit rate 1.9% among 340,000; active means well fitted falling curve with a large enough effect; inconclusive means small, poorly fitted or top-dose-only effect; inactive means no such curve, though single readings can be large or run the other way; further: potency means the concentration at half of the fitted maximal effect; the source files actives as falling curves though it sought activators and does not explain the sign; nearly all actives have a fitted effect of over 65% in size
Target sequence (P80244 whole entry, looked up): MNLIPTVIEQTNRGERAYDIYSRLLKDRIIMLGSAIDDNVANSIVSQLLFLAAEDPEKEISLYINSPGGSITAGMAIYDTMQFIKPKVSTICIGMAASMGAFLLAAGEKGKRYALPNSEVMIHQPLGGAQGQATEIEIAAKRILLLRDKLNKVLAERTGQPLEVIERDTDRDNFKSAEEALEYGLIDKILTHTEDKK
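Purified B. subtilis ClpP, 10 microg/mL final in Tris/HCl pH8 with KCl, BSA, glycerol and Tween-20, cleaved an Abz/nitrotyrosine-quenched decapeptide. Fluorescence (ex 320, em 430) was read at 0 and 20 min at room temperature. Delta was normalized to 5.8 microM ADEP and DMSO/no-enzyme controls.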
TCR activator: T cell receptor activation; primary human leukocytes, anti-CD3, IL-2 HTRF, 48 h; Potency, µM (series often up to 9.22 µM), for the others: at the highest dose activation of IL-2 secretion, actives largely listed as activators; 330,000 tested, under 10 active; further: % of control where 0% means no effect
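48 hr co-incubation of compounds, a-CD3 beads and primary human leukocytes; IL-2 quantified homogeneously by HTRF with anti-IL-2 K and d2 conjugates.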
GRP78 ERSR act: ER stress response induction in glioma. U87-MG GRP78 promoter luciferase reporter, 16 h. Potency, µM, for the others: top-dose activation, hits mostly activators. hit rate 0.02% among 420,000; further: potency means the concentration at half of the fitted maximal effect; series mostly up to about 76 µM; % of control where 0% means no effect; nearly all actives have a fitted effect of over 35% in size
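ERSR induction read as luciferase luminescence (Bright-Glo, 10 min at room temperature) in stably transfected human U87-MG glioma cells exposed to compounds for 16 h, using GRP78 as sensor.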
MBNL1-CUG inh: inhibitors of human MBNL1 binding to CUG repeat RNA | TR-FRET MBNL1-His/biotin-(CUG)12 binding, 665/545 ratio | Potency, µM (titrated, usually from 57.5 µM), for inactives: top-dose activity change, negative = inhibition, usual class: inhibitors | hit rate 0.036% among 280,000 | AID 2675; active means well fitted inhibition curve with a large enough effect in the signal ratio, with a control signal flat, not every such curve was filed as active; inconclusive means small, poorly fitted or top-dose-only effect, or effect the other way, or a change in a side signal; inactive means no such curve, though single readings can be large or run the other way; the % refers to the signal ratio; further: potency means the concentration at half of the fitted maximal effect; on the % scale 0 is the no-effect control and ±100 the full control effect
Target sequence (Q9NR56 whole entry, looked up): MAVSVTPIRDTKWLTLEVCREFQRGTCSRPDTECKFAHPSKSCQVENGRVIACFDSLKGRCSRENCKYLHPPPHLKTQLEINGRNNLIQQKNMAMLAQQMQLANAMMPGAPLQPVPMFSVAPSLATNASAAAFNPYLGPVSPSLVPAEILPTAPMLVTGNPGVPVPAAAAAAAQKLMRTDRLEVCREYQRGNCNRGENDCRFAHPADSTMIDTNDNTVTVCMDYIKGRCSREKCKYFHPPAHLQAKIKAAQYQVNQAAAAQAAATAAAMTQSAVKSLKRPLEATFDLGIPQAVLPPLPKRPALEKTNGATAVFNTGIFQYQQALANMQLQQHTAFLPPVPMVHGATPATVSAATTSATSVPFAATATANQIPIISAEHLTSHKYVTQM
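MBNL1-His + Biotin-(CUG)12, cpd titration 92 nM–58 uM; Tb anti-His Ab 0.055 ng/ul, SA-XL665 5 nM (final); 60 min RT; ratiometric 665/545 nm, Ex 340 nm; normalized to buffer and full-complex controls.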
Mito fusion yeast: mitochondrial division inhibition or fusion activation | hit rate 0.23% among 320,000 | Potency, µM (highest dose often 46.1 µM), inactives show top-dose growth rescue (activation), hits mostly activators | AID 485298 | S. cerevisiae fusion-defective mutant growth rescue, CellTiterGlo 48 h; further: potency means the concentration at half of the fitted maximal effect; % of control where 0% means no effect; nearly all actives have a fitted effect of over 45% in size
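Yeast fusion mutant, YPEG (non-fermentable carbon), compound, 48 h at 37C non-permissive; CellTiterGlo added, 10 min RT, luminescence read. Rescued growth = division inhibition.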
AT treatment: candidate therapy for ataxia-telangiectasia; F2112 A-T fibroblasts, KAP-1 phosphorylation AlphaLISA; neocarzinostatin DNA damage 30 min before lysis; Potency, µM (doses to about 57.5 µM), for the others: at the highest dose activation, actives largely listed as activators; hit rate 0.19% among 320,000; further: potency means the concentration at half of the fitted maximal effect; % of control where 0% means no effect; nearly all actives have a fitted effect of over 45% in size
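hTERT-immortalized A-T patient fibroblasts (F2112), 500 cells/well in OPTI-MEM, 1% FBS, got compounds for 60 min, then NCS for 30 min at 37C. Lysates were then assayed for phospho-KAP-1 by AlphaLISA (anti-pKAP1 donor, anti-KAP1 acceptor beads), 6 hr at 25C.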
Starred values were filed as active, the others as inactive; ? = inconclusive; . = no result given; [ ] = another dose, or the depositor's remark. Most compounds without a hit are left out; they make up all but 1.8% or so of the library. Unless noted, the call rests on the fitted dose curve; in most records, active means well fitted curve in the direction sought with a large enough effect; inconclusive means small, poorly fitted or top-dose-only effect, or another doubt; inactive means no such curve, though single readings can be large; an effect the other way counts as inactive or inconclusive.

SMILES | ClpP mod | TCR activator | GRP78 ERSR act | MBNL1-CUG inh | Mito fusion yeast | AT treatment
COc1ccc2nc(C)cc(Nc3ccc(C(=O)O)cc3)c2c1 | -10.9% | 0.0% | -5.5% | ? | 11.9% | 10µM*
O=C(NC12CC3CC(CC(C3)C1)C2)c1cccnc1 | 0.6% | 0.7% | 3.4% | -5.5% | -3.6% | 4.8%
Cc1ccc(S(=O)(=O)NNC(=S)Nc2ccc(Cl)cc2)cc1 | 28.2µM* | -0.4% | -0.7% | 3.0% | -1.4% | 0.9%
CCNc1nc(C)nc2c1cnn2C | 28.2µM* | -3.5% | -3.4% | . | . | .
O=C(O)c1ccc(N2N=C(c3ccccc3)CC2c2ccccc2)cc1 (configuration not stated) | 3.8% | . | -1.4% | 91.6% | -3.4% | 30.3%
CCOC(=O)C(NC(C)=O)(Nc1ccc(F)cc1)C(F)(F)F (configuration not stated) | 20µM* | -2.8% | -1.8% | -8.8% | -1.6% | 5.3%
CC(C)C(=O)Nc1ccc2c(c1)C(=O)N(CCC(=O)O)C2=O | 28.2µM* | -0.5% | 2.3% | 9.7% | -3.3% | 3.0%
CC12CCC(C(=O)NNc3ccccc3)(OC1=O)C2(C)C (configuration not stated) | 1.9% | -2.0% | -2.2% | 0.4% | 4.1% | 3.7%
COCC(=O)Nc1cc(C(=O)N2CCCC(C(C)=O)C2)cc2nc(-c3ccccc3)n(C)c12 (configuration not stated) | . | . | 0.0% | . | . | .
O=c1cc(-c2ccccc2)nc2n1Cc1ccccc1-2 | -1.4% | . | 7.5% | ? | 7.8% | 0.9%
CCC(=O)Nc1nc2nc(-c3ccccc3)cc(-c3ccccc3)n2n1 | 3.4% | -57.4% | -0.8% | 4.5% | 0.7% | ?
CCCC(=O)Oc1ccc2[nH]c(C(=O)c3cc4ccccc4[nH]3)cc2c1 | -6.6% | . | 2.6% | . | . | .
O=C(COC(=O)C1(c2ccccc2F)CCCC1)NC1CCS(=O)(=O)C1 (configuration not stated) | 28.2µM* | 5.7% | -0.3% | -3.2% | -4.0% | 0.3%
OCC1O[C@H]([S-])[C@H](O)[C@@H](O)[C@@H]1O.[Au+] (some centres not stated) | . | . | -4.4% | . | 4.3% | .
COC(=O)c1[nH]c2cccc(OC)c2c1NC(=O)CCN1CCC(C)CC1 | 25.1µM* | -93.9% | -2.7% | 4.5% | 1.6% | -5.3%
CC1CCC/C(=C\Nc2ccccc2C(=O)O)C1=O (configuration not stated) | 22.4µM* | -1.3% | -1.0% | 0.1% | -0.5% | -0.1%
O=c1oc2ccccc2cc1-c1nc(-c2ccccc2)no1 | 28.2µM* | -6.9% | -5.6% | ? | -1.2% | -1.7%
COc1ccc(C(=O)N2CCN(c3ccc(N4CCOCC4)nn3)CC2)cc1OC | 25.1µM* | -40.3% | -1.7% | . | -7.3% | -0.9%
Fc1ccc(NCc2ccccc2-c2nnc(-c3ccccc3Cl)o2)cc1Cl | -3.6% | . | -0.1% | . | . | .
COC(=O)Cn1c(=NC(=O)c2cccc(OC)c2)sc2cc(OC)ccc21 | 25.1µM* | -1.1%[46.1 µM] | 5.6% | 18.4% | 3.4% | 6.0%
Cc1cc(NCCO)c2cc(O)ccc2n1 | 15.8µM* | . | -3.3% | 3.8% | 3.4% | 2.2%
O=C(c1cc(-c2cccs2)nc2ccccc12)N1CCN(c2ccccc2)CC1 | . | 5.4% | 1.7% | 2.6% | 17.4% | 11.9%
COc1ccc(-c2nc3ccc(NC(=O)COC(C)=O)cc3c(=O)n2Cc2ccccc2)cc1COc1ccc(NC(C)=O)cc1 | 106.6% | . | . | . | . | .
S=C(NCCCc1cnc[nH]1)NCCCN(Cc1ccc(Cl)cc1)c1ncc(Br)cn1 | -11.6% | . | -7.7% | . | . | .
O=c1nc2c(-c3ccccc3F)n[nH]n2c2ccccc12 | 28.2µM* | -4.5% | -1.0% | -13.4% | 3.0% | -6.1%
Clc1ccc(CN2CC[C@H]3C=CCc4cccc(c43)C2)cc1 | -1.5% | -2.0% | -3.6% | . | 11.0% | 35.5µM*
C[C@@H]1C(=O)N(S(=O)(=O)c2ccccc2[N+](=O)[O-])[C@H]1c1ccc(-c2ccccc2)cc1 | . | . | -6.0% | . | . | .
